This is one part of a sample in which hits are shown more often than they occur.
mcGAS RapidFire – blocks mouse cGAS cGAMP production. Q8C6L5. 130,000 compounds, 0.18% hits. inhibition, % at 12.5 µM. recombinant mouse cGAS, cGAMP by RapidFire MS;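 active = inhibition of cGAS enzyme activity at or above 60%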;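 also: enzyme stimulated by 45 bp dsDNA with ATP and GTP substrates; cGAMP share of summed cGAMP plus half ATP and half GTP signals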
Target sequence (Q8C6L5 whole entry, looked up): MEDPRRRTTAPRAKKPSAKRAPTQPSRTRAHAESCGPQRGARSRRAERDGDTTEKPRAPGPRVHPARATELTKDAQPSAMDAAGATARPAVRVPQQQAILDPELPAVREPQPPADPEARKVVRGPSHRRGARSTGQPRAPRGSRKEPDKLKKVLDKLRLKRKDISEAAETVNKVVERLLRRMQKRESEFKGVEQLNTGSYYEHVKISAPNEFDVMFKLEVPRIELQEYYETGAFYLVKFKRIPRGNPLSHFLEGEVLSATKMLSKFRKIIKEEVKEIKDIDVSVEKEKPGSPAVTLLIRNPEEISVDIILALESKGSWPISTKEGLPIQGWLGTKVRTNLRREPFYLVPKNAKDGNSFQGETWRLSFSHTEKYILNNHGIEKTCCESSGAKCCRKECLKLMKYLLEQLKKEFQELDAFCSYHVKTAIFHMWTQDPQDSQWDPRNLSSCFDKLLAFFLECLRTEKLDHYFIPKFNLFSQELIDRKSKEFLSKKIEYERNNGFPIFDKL
* marks the source's active call; other numbers are inactive results; ! = not active in a repeat.

SMILES | mcGAS RapidFire
CC(C)(C)/[N+]([O-])=C/c1ccc(S(=O)(=O)O)cc1S(=O)(=O)O | -6
O=C(CCc1nc2ccccc2[nH]c1=O)N1CCCC1c1ccccn1 (stereo not given) | -28
NC(Cc1ccc(C(F)(F)F)cc1)c1csc(Nc2ccccn2)n1 (stereo not given) | -15
CC(C)c1cc(C2CCCN2Cc2nc(-c3ccco3)no2)no1 (stereo not given) | -13
Cc1nc(CCN)cc(N2CCC(N3CCCC3)CC2)n1 | -12
O=C1OC(/C=C/c2cccc(Cl)c2Cl)=NC/1=C\c1ccc([N+](=O)[O-])cc1 | 71*
CC[n+]1c2ccccc2cc2ccccc21 | -1
CN1CCC2(CCCN(C(=O)c3ccc4nc[nH]c4c3)CC2)CC1 | 0
Cc1cc(NN=Cc2ccccn2)nc2ccccc12 | -3
C/C(=N\N1CCN(C)CC1)c1c(C(F)(F)F)[nH]n(-c2nc3ccccc3s2)c1=O | -2
Cc1cccc(CNC(=O)c2cc3ccccc3c(=O)[nH]2)c1 | -13
COC(=O)c1ccc(CN2C(=O)C(C)(C)ON=C2c2ccc(C)cc2)o1 | 25
CN(C)S(=O)(=O)c1cccc(NS(=O)(=O)c2ccc3ccccc3c2)c1 | -1
CC(c1ccccc1)n1c(CCn2ncc3ccccc3c2=O)n[nH]c1=S (stereo not given) | -3
CC(CC#N)Sc1ccccc1NC(=O)C1CC(=O)N(CC2CC2)C1 (stereo not given) | 66*
Cc1cc(N2C(=O)c3oc4ccccc4c(=O)c3C2c2cccc(F)c2)no1 (stereo not given) | 84*
Cn1c(=O)c2[nH]c(/C=N\NC(N)=S)nc2n(C)c1=O | 16
CC(C)C(NS(=O)(=O)c1cccc(Cl)c1)C(=O)N1CCN(c2ccccc2)CC1 (stereo not given) | -5
COc1cccc(CNC(=O)CN(C)CCOc2ccc(O)cc2)c1 | -8
COc1cccc(C=CC(=O)c2ccc(Cl)c(Cl)c2)c1OC | 9
CCCCNC(=O)COC(=O)c1ccc(S(=O)(=O)N2CCCCCC2)cc1 | -6
CCC(NC(=O)CNC(=O)Nc1ccccc1)c1ccc(Br)cc1 (stereo not given) | -12
O=C(Cc1ccc(C(F)(F)F)cc1)Nc1ncccc1O | -4
Cc1ccc([N+](=O)[O-])cc1N=Cc1nc(-c2ccccc2F)oc1O | 81*
Cc1ccc(NC(=O)c2cnc(SCc3cccnc3)n(C)c2=O)cc1C | 15
SMILES | mcGAS RapidFire
O=C(O)c1cc2c(ccc3cc(Br)ccc32)oc1=O | 17
CC1=C(c2ccccc2)[N+](=O)C(C)(c2ccc(Br)cc2)N1[O-] (stereo not given) | 73*
CCOC(=O)C1=C(C)NC(C)=C(C(=O)OC)C1c1cccc([N+](=O)[O-])c1 (stereo not given) | -13
O=c1c(O)c(-c2ccccc2)[nH]c2ccccc12 | -10
CC1CN(C2CCCCC2)c2nc3c(c(=O)n(CCN4CCOCC4)c(=O)n3C)n2C1 (stereo not given) | -7
O=C(CCc1nc2ccccc2[nH]1)N1CCc2c(ncnc2N2CCOCC2)C1 | -10
Clc1ccc(-c2cnc(CSc3nnnn3C3CCCC3)o2)cc1 | 0
N#CC1C(=N)Oc2cc3c(cc2C1c1ccc(Cl)cc1)OCO3 (stereo not given) | -15
CN1C(=O)CC(C(=O)Nc2ccccc2)SC1=Nc1ccc(Cl)c(C(F)(F)F)c1 (stereo not given) | -7
CCN(CC)C(=S)SC(C)C(=O)NC1CC1 (stereo not given) | -4
Cc1ccc(Cl)cc1Nc1nc(N)c(C#N)c(CC#N)c1C#N | 4
CCCCc1cc(=O)[nH]c(-c2ccc(CN3CCN(C(=O)N(C)C)CC3)cc2)n1 | 10
O=C1N=c2ccccc2=C1c1sc(N2CCCCC2)nc1O | 88*
Cc1cc(CO)c(C)n1-c1cccc2ccccc12 | -15
COc1cc(C)c(COC(=O)c2cc(C)oc2C)cc1OC | -7
CCN1C(=CC=Cc2sc3ccccc3[n+]2CC)Sc2ccccc21 | 70*
COc1ccc(CNCc2ccccc2Cn2cccn2)c(Cl)c1 | 83*
CC(C)OCCCNC(N)=O | -16
O=C(c1cc2cc(Cl)ccc2[nH]1)N1CCC(Oc2ccccc2)CC1 | -56
CC1=NNc2nc3c(c(=O)n(Cc4cccc(C)c4)c(=O)n3C)n2C1C (stereo not given) | -5
Cc1oc2ccccc2c1C#N | -7
CC(C)(C)c1ccc(C(=O)N2CCN(c3cccc(Cl)c3)CC2)cc1 | -3
c1ccc(NC2CCCN(Cc3cccn3-c3nccs3)C2)cc1 (stereo not given) | -12
CCCC1C(C#N)C(=N)SC(=N)C1C#N (stereo not given) | -1
O=C(CN1CCCC(Nc2ccc(F)cc2)C1)N1CCCCCC1 (stereo not given) | 25
SMILES | mcGAS RapidFire
CCC(=O)O[C@H]1[C@H](O[C@@H]2[C@@H](C)[C@H](O[C@H]3C[C@@](C)(OC)[C@@H](O)[C@H](C)O3)[C@@H](C)C(=O)O[C@H](CC)[C@@](C)(O)[C@H](O)[C@@H](C)C(=O)[C@H](C)C[C@@]2(C)O)O[C@H](C)C[C@@H]1N(C)C | 0
CC(=O)NCCn1cnc(-c2ccccc2)c1-c1oc2ccccc2c1C | -29
Nc1c2ccccc2nc2ccccc12 (tested in a mixture with another compound) | 41
O=C(c1ccc(N2CC(O)C2)nc1)N1CCCN(c2ncccn2)CC1 | 80*
S=c1nc(-c2ccccc2)c(-c2ccccc2)n[nH]1 | -13
Cc1ccc(C(C)(C)NC(=O)CCN2CCCCO2)cc1 | -6
CCC(C)Nc1n[nH]c(=S)s1 (stereo not given) | 8
O=C1OCCC1N1CCN(S(=O)(=O)c2ccc([N+](=O)[O-])cc2)CC1 (stereo not given) | 9
COc1ccc(CNc2ccccc2-n2cccn2)cc1C | -1
Cc1cc(C)c2c(-c3ccccc3)nc(SC(C)C(N)=O)n2n1 (stereo not given) | 4
CCOC(=O)NNC(=O)c1cc(C)oc1C | -12
Cc1cc(C)n(-c2ccc(C(=O)NC(C)C)cn2)n1 | -14
Cc1oc(C)c(C(=O)Nc2cccc(N3CCCC3=O)c2)c1C | -3
C(=C1CCC=C1N1CCOCC1)c1nc2ccccc2[nH]1 | 77*
CC(C)C1CN(C(=O)CCN2CCCC2=O)CCCN1Cc1ccc(F)cc1 (stereo not given) | -23
CC[n+]1c(-c2ccccc2)c2cc(N)ccc2c2ccc(N)cc21 | 97*!
Cc1ccc(C2=N/C(=C\C=C\c3ccccc3)C(=O)O2)cc1 | 32
COc1cc(CSc2nnnn2-c2ccccc2)ccc1OC(F)F | 0
Cc1cc(N2C(=O)c3oc4ccc(F)cc4c(=O)c3C2c2cccc([N+](=O)[O-])c2)no1 (stereo not given) | -8
Cc1ccccc1CN1C(=O)C(C)Sc2ccccc21 (stereo not given) | 24
Nc1nnc(SCC(=O)c2ccc([N+](=O)[O-])cc2)s1 | -3
Cc1csc(C(C)(C)NCCS(=O)(=O)c2ccc(C#N)cc2)n1 | -15
O=C(c1cc2ccccc2[nH]c1=O)N1CCCCCCC1 | 4
N#Cc1ccc([N+](=O)[O-])c(O)c1 | -8
CCC1(CC)N([O-])C(C)=C(c2ccccc2)[N+]1=O | 79*
O=c1[nH]c2c(-c3nc4ccccc4s3)c(O)cn2c2sc3c(c12)CCCC3 | -8
CC(=O)Oc1ccc(CN2C(=O)C(C)(C)ON=C2c2ccc(C)cc2)cc1 | 87*
Cc1cc(N2C(=O)c3oc4ccccc4c(=O)c3C2c2cccc(Cl)c2)no1 (stereo not given) | -1
CCOC(=O)NC(=S)NN(C)c1nc(C)cnc1C | -4

Compound activity (PubChem BioAssay)
